According to PubChem BioAssay (NCATS):
Results filed as inconclusive are left out. Calls of active or inactive are those of the source. Unless noted, calls follow the shape of the dose curve; as a rule, active = well fitted curve in the direction sought with a large enough effect; inconclusive = small, poorly fitted or top-dose-only effect, or another doubt; inactive = no such curve, though single readings can be large; an effect the other way counts as inactive or inconclusive.

Columns and labels:
[1] = qHTS for inhibitors of adenylyl cyclases using a fission yeast platform: a pilot screen against the NCATS LOPAC library (AID 1347410);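 also: plate controls were DMSO vehicle for no effect and DPI positive control for full effect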; conditions: S. pombe CHP2027, fbp1-GFP fluorescence, 18 h, yeast expressing mammalian AC9 and human GNAS; series mostly up to 57.5 µM
Summary of the method: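 S. pombe CHP2027 (AC9-GNAS-PDE4D2) carrying a PKA-repressed fbp1-GFP reporter was exposed to LOPAC compounds (final up to 57 µM) for 18 h at 30C in the dark, in EMM with histidine, lysine and uracil; GFP gain-of-signal read by laser scanning cytometry.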

[2] = Validation qHTS assay for inhibitors of Activation Induced Cytidine Deaminase (AID): UDG Counterscreen signal (AID 1347427); conditions: biochemical UDG counterscreen, fluorescence signal; series mostly up to 115 µM; also: 0% is about no effect
Summary of the method: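 Counterscreen read of UDG activity (2 U/mL, 4/3x) in the FRET deamination format with AID (1 uM, 4/3x), DJC20/DJC23 substrates (250 nM, 4x), 4 h at room temperature. NaOH stop, fluorescence at 560 ex/665 em.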

[3] = Primary qHTS for small molecule stabilizers of the endoplasmic reticulum resident proteome: Secreted ER Calcium Modulated Protein (SERCaMP) assay (AID 1508630); conditions: SH-SY5Y GLuc-SERCaMP (Gaussia luciferase released on ER calcium loss) secretion, thapsigargin, luminescence; series mostly up to 38.4 µM; also: % is scaled to controls: 0 for no effect and ±100 for the full control effect
Summary of the method: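 GLuc-SERCaMP-expressing SH-SY5Y cells, pretreated 16 h with compound, are challenged with thapsigargin to empty ER calcium stores; after 4 h, coelenterazine is added directly to the medium and luminescence is imaged.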

[4] = target: Calcium and integrin-binding protein 1 (Homo sapiens) (UniProt Q99828); assay: Validation qHTS for Identification of Calcium Integrin Binding protein 1 (CIB1) Competitor (AID 1508618); conditions: CIB1-GST / FITC-alphaIIb peptide fluorescence polarization; series mostly up to 114 µM; also: % is scaled to controls: 0 for no effect and ±100 for the full control effect
Summary of the method: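 Fluorescence polarization with 1 uM CIB1-GST and 100 nM FITC-alphaIIb peptide in HEPES pH 7.4, NaCl, 5 mM CaCl2, Tween20. Compounds at up to 114 uM final, preincubated with protein 15 min; read after 15 min more at RT.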

[5] = target: Cytochrome P450 2D6 (Homo sapiens) (UniProt P10635); assay: Cytochrome P450 family 2 subfamily D member 6 (CYP2D6) small molecule antagonists: luciferase biochemical (cell-free) qHTS assay (AID 1645840; active = well fitted curve in the direction sought with a large enough effect in the repeat runs; an effect the other way counts as inactive or inconclusive; also: % is scaled to controls: 0 for no effect and ±100 for the full control effect; nearly all actives have a fitted effect of over 55% in size); conditions: P450-Glo CYP2D6 enzyme, luciferin luminescence, 1 h; series mostly up to 57.4 µM
Summary of the method: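 P450-Glo luminescent screen: recombinant CYP2D6 enzyme–proluciferin substrate mix preincubated with compound 10 min at room temperature, then NADPH regeneration added for 1 h at room temperature. Detection reagent added for 20 min; luciferin light read as relative luminescence units.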

Papain (Carica papaya) = Papain (Carica papaya) (UniProt P00784); assay: Primary qHTS assay for inhibitors of the protease papain (AID 1645873); conditions: papain Z-FR-AMC cleavage, AMC fluorescence; series mostly up to 49.8 µM;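 also: papain turnover of Z-FR-AMC read as the AMC fluorescence gain over 10 min; % is scaled to controls: 0 for no effect and ±100 for the full control effect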
[6] = Primary qHTS for inhibitors of La Crosse Virus (LACV) - induced cell death in SH-SY5Y cells (AID 1508616); conditions: SH-SY5Y LACV cytopathicity rescue, ATP luminescence, 6 d; series mostly up to 9.63 µM;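 also: top concentration of the series differs between compounds; 0% = infected DMSO wells and 100% = uninfected DMSO wells; higher means more rescue of cells from virus-induced death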
Summary of the method: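 Luminescent ATP readout (ATPLite 1step, 5 min room temperature) measured rescue from LACV-induced death after 6 days of infection at 0.01 MOI; normalized to infected DMSO wells and uninfected DMSO wells.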

[7] = Cell Viability qHTS for small molecule stabilizers of the endoplasmic reticulum resident proteome (AID 1508629); conditions: cell viability counter-screen, 100 nM thapsigargin for final 4 h;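 also: human SH-SY5Y neuroblastoma cells carrying the GLuc-SERCaMP reporter; compound exposure about 46 h in total before the viability read; % is scaled to controls: 0 for no effect and ±100 for the full control effect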

Calcium and integrin-binding protein 1 (Homo sapiens), sequence (Q99828 whole entry, looked up): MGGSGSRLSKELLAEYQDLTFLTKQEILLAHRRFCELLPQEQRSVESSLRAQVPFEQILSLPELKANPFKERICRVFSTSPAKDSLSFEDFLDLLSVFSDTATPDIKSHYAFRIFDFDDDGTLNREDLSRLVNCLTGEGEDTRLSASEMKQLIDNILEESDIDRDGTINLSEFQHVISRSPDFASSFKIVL
Papain (Carica papaya), sequence (P00784 whole entry, looked up): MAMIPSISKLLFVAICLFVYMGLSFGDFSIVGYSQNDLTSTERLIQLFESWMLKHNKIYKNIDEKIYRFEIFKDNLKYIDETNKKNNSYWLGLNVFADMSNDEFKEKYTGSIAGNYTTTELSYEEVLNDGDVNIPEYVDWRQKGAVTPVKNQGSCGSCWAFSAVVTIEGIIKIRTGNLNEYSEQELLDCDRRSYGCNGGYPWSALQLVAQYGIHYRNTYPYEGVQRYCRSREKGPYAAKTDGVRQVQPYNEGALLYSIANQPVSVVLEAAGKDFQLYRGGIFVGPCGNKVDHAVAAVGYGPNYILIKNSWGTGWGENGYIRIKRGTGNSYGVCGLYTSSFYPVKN
Cytochrome P450 2D6 (Homo sapiens), sequence (P10635 whole entry, looked up): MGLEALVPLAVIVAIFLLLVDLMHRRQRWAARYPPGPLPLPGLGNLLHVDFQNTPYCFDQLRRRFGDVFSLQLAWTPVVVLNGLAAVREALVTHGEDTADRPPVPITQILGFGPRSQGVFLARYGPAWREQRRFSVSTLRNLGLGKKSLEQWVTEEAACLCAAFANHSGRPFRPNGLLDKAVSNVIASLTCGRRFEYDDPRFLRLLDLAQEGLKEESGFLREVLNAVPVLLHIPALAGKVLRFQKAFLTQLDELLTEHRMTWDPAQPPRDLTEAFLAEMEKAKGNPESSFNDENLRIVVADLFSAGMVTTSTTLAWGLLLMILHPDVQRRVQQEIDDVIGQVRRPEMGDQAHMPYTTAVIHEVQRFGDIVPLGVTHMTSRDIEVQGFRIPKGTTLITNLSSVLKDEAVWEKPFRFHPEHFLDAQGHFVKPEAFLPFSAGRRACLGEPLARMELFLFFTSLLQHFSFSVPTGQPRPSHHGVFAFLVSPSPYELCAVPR

O=[N+]([O-])c1ccc2c(c1)S(=O)(=O)C=C2
inactive: outcome [1] | Potency [2] | Potency [3]

O=C1NC(O)=NC1(c1ccccc1)c1ccccc1
inactive: outcome [1] | outcome [4] | Potency [5] | Potency (Papain (Carica papaya))

CC(C)Cc1ccc([C@H](C)C(=O)O)cc1
inactive: outcome [1] | Potency [6] | Potency [3] | Potency (Papain (Carica papaya))

O=C(c1ccc(Cl)cc1)N1CCN(c2ccc([N+](=O)[O-])c3ncccc23)CC1
inactive: outcome [1] | Potency [2] | outcome [4] | max response [7] 3.83% | Potency (Papain (Carica papaya))

Nc1ncnc2c1ncn2[C@@H]1O[C@H](COP(=O)(O)CP(=O)(O)OP(=O)(O)O)[C@@H](O)[C@H]1O
inactive: outcome [1] | Potency [2] | Potency [6] | outcome [4] | Potency [3] | Potency (Papain (Carica papaya))
